# DUX4 inh = blocks DUX4-driven transcriptional activation; 293T-iDUX4 ZSCAN4-Gaussia luciferase reporter, 24 h; stronger effect = lower value; activity change, negative = inhibition, % (test concentration not listed); AID 1224904; 0.8% of 37,000 active;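 active = mean inhibition of at least 10% in the main channel, exceeding the control channel by a set limit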
# A number is an active result; – = inactive; ! = repeats disagree. The full list was thinned out, with hits kept by preference.
SMILES,DUX4 inh
C/C=C/c1ccc([C@H]2[C@@H](CO)N[C@@H]2CNC(=O)C2CCCCC2)cc1,–
COc1cccc(S(=O)(=O)Nc2ccc3c(c2)C(=O)N(C)[C@H]2CC[C@@H](CC(=O)O)O[C@@H]2CO3)c1,–
COc1ccc(CN(C)C[C@@H]2Oc3c(NC(=O)c4cnccn4)cccc3C(=O)N([C@@H](C)CO)C[C@H]2C)cc1,–
COCC(=O)N1CC2(C1)[C@H](c1ccccc1)[C@@H](CO)N2Cc1ccccc1OC,–
N#Cc1cccc(-c2ccc(C3[C@@H]4CN(C(=O)Cc5ccncc5)C[C@H]3N4)cc2)c1 (stereo partly drawn),-26!
O=C(C[C@@H]1C[C@H]2c3cc(NC(=O)Nc4ccccc4F)ccc3O[C@H]2[C@@H](CO)O1)NCCc1ccccc1,-21.6
COc1ccc(NC(=O)N(C)C[C@@H]2Oc3ncc(C#C[C@@H](C)O)cc3C(=O)N([C@H](C)CO)C[C@@H]2C)cc1,–
COc1ccccc1C#Cc1ccc2c(c1)[C@@H]1[C@@H](CCN1C(=O)c1cccc(F)c1)[C@H](CO)N2,–
C[C@@H]1CN([C@H](C)CO)C(=O)c2ccccc2-c2ccccc2CO[C@H]1CN(C)S(=O)(=O)c1cccc(F)c1,–
COc1ccc2c3c([nH]c2c1)[C@H](CO)N(Cc1cccc(Cl)c1)CC31CN(C)C1,–
C[C@@H]1CN([C@@H](C)CO)C(=O)c2ccccc2-c2ccccc2CO[C@@H]1CN(C)Cc1ccc(F)cc1,–
C[C@@H]1CN([C@H](C)CO)C(=O)c2c(c3ccccc3n2C)-c2ccccc2CO[C@@H]1CN(C)Cc1ccc(O)cc1,–
N#Cc1ccc(-c2ccc([C@H]3[C@H]4CN(C(=O)Cc5ccccc5)CC(=O)N4[C@H]3CO)cc2)cc1,–
C[C@@H]1CN([C@@H](C)CO)C(=O)c2c(c3ccccc3n2C)-c2ccccc2CO[C@H]1CN(C)Cc1cccc2c1OCCCO2,-30.7
C[C@H]1CN([C@@H](C)CO)C(=O)c2ccccc2-c2ccccc2CO[C@@H]1CN(C)Cc1cccc(F)c1,–
O=C(C[C@H]1CC[C@@H]2[C@H](COC[C@@H](O)CN2C(=O)c2cnccn2)O1)NCc1ccc(Cl)cc1,–
COc1cccc(CN2[C@@H](CO)[C@@H](c3ccccc3)C23CN(Cc2ccccc2OC)C3)c1,-38.2
C[C@@H]1CN([C@@H](C)CO)C(=O)c2ccccc2-c2ccccc2CO[C@H]1CN(C)Cc1ccccc1C(F)(F)F,–
C[C@H](CO)N1C[C@H](C)[C@@H](CN(C)Cc2ccc(F)cc2)OCc2ccccc2-c2ccccc2C1=O,–
Cc1cccc(S(=O)(=O)N(C)C[C@H]2OCc3ccccc3-c3c(n(C)c4ccccc34)C(=O)N([C@H](C)CO)C[C@H]2C)c1,-29
COc1ccc2c3c([nH]c2c1)[C@H](CO)N(Cc1ccc(Cl)cc1)CC31CN(S(C)(=O)=O)C1,-45
COc1ccc2c3c([nH]c2c1)[C@H](CO)N(Cc1ccncc1)CC31CN(S(C)(=O)=O)C1,–
C/C=C/c1ccc(C2[C@H]3CNC[C@@H]2N3S(=O)(=O)c2ccccc2C)cc1 (stereo partly drawn),–
O=C(C1CCC1)N1CC2(C1)[C@H](c1ccccc1)[C@H](CO)N2Cc1ccccc1F,–
COc1ccccc1CNC(=O)C[C@H]1CC[C@@H]2[C@H](COC[C@@H](O)CN2C(=O)Nc2ccc(F)cc2)O1,–
SMILES,DUX4 inh
C[C@H]1CN([C@@H](C)CO)C(=O)c2ccccc2-c2ccccc2CO[C@H]1CN(C)Cc1cccc2c1OCCCO2,–
CCCC(=O)N1CCC2(CC1)CN(C(=O)c1ccc(F)cc1)[C@@H](CO)c1[nH]c3cc(OC)ccc3c12,–
COCC(=O)N1CC(=O)N2[C@H](C1)[C@H](c1ccc(C#Cc3cccnc3)cc1)[C@@H]2CO,–
C[C@H](CO)N1C[C@H](C)[C@@H](CN(C)Cc2ccc3c(c2)OCO3)OCc2ccccc2-c2ccccc2C1=O,–
C[C@@H]1CN([C@@H](C)CO)C(=O)c2ccccc2-c2ccccc2CO[C@@H]1CN(C)Cc1cccc(F)c1,–
N#Cc1ccc(-c2ccc(C3[C@@H]4CN(C(=O)Cc5ccccc5)C[C@H]3N4)cc2)cc1 (stereo partly drawn),-53!
COc1ccc2c3c([nH]c2c1)[C@H](CO)NCC31CCN(C(=O)Cc2ccncc2)CC1,–
COc1ccccc1CN(C)C[C@H]1OCc2ccccc2-c2c(n(C)c3ccccc23)C(=O)N([C@@H](C)CO)C[C@H]1C,–
CC(C)C[C@@H]1COCc2cn(nn2)CC[C@H](Cc2ccccc2)C(=O)N1,–
O=S(=O)(Cc1ccccc1)N1CC2(C1)[C@@H](c1ccccc1)[C@H](CO)N2CC1CC1,–
O=C(Nc1ccccc1F)N1CCCCN2[C@H](CO)[C@H](c3ccc(C#Cc4cccnc4)cc3)[C@H]2C1,-36
COc1ccc2c3c([nH]c2c1)[C@@H](CO)NCC31CCN(C(=O)c2ccccc2)CC1,–
C[C@H](CO)N1C[C@H](C)[C@@H](CN(C)S(=O)(=O)c2cccc(C#N)c2)OCc2ccccc2-c2c(n(C)c3ccccc23)C1=O,–
O=C(c1ccc2c(c1)OCO2)N1CC[C@@H]2[C@H](CO)Nc3ccc(-c4ccccc4)cc3[C@@H]21,–
CC(=O)N1CC(=O)N2[C@@H](CO)[C@H](c3ccc(C#Cc4cccnc4)cc3)[C@@H]2C1,–
C[C@H](CO)N1C[C@H](C)[C@@H](CN(C)C(=O)Nc2ccc(C(F)(F)F)cc2)Oc2ccc(NC(=O)CCCCCC(=O)Nc3ccccc3N)cc2C1=O,–
CCS(=O)(=O)N1[C@H](C#N)[C@@H](c2ccc(C3=CCCCC3)cc2)[C@H]1CO,–
OC[C@H]1[C@H](c2ccc(-c3ccccc3F)cc2)[C@@H]2CN(Cc3ccncc3)CCCCN12,–
CCN1[C@@H]2Cn3c(ccc(-c4cccc(F)c4)c3=O)[C@H]1[C@@H](C(=O)NCC1CC1)[C@@H]2CO,–
COc1ccc2c3c([nH]c2c1)[C@H](CO)N(Cc1ccncc1)CC31CN(C(=O)Cc2ccncc2)C1,–
Cc1ccccc1S(=O)(=O)N1[C@H](C#N)[C@H](c2ccc(-c3ccc(F)cc3)cc2)[C@H]1CO,–
CC(C)NC(=O)N1CCCCN2[C@H](C1)[C@@H](c1ccc(C#Cc3ccccc3F)cc1)[C@@H]2CO,-47
C[C@H](NC(=O)C[C@H]1C=C[C@@H](NC(=O)c2cccnc2)[C@@H](CO)O1)c1ccccc1,–
C[C@H](CO)N1C[C@H](C)[C@H](CN(C)Cc2ccc(O)cc2)OCc2ccccc2-c2ccccc2C1=O,–
CC=Cc1ccc2n(c1=O)C[C@H]1[C@H](CO)[C@@H](C(=O)NCC)[C@@H]2N1C(=O)c1ccc(F)cc1 (mixture of isomers),–
SMILES,DUX4 inh
C[C@@H]1CN([C@@H](C)CO)C(=O)c2ccccc2-c2ccccc2CO[C@@H]1CN(C)Cc1cccc(C(F)(F)F)c1,-63
C[C@H]1CN([C@@H](C)CO)C(=O)c2ccccc2-c2ccccc2CO[C@@H]1CN(C)Cc1cccc(C(F)(F)F)c1,-37
O=C(Nc1cccc(F)c1)N1CCCCN2[C@H](C1)[C@@H](c1ccc(C#Cc3cccnc3)cc1)[C@@H]2CO,–
C[C@H](CO)N1C[C@H](C)[C@@H](CN(C)Cc2cccc(O)c2)OCc2ccccc2-c2ccccc2C1=O,–
COc1ccccc1-c1ccc2c(c1)[C@@H]1[C@@H](CCN1C(=O)c1ccncc1)[C@@H](CO)N2,–
COc1cccc(C#Cc2ccc3c(c2)[C@@H]2[C@@H](CCN2C(=O)c2ccc(F)cc2)[C@@H](CO)N3)c1,–

# High-throughput results (PubChem)
